Assay results from the supplement of paper PMC4894684.
Structures can show the parent of a compound that is named as a salt. ± gives the standard deviation of the averaged measurements.

test system: Toxoplasma gondii RH (in HFF); assay: parasite growth relative to the screen mean (all compounds = 100%); higher = less inhibition of parasite growth; conditions: 5 µM; 72 h; oxygen 21 %
How it was run: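 Confluent human foreskin fibroblasts in 96-well plates received library compounds by pin transfer at 5 µM final, taken from 10 mM DMSO stocks. Within 2 h the cells were infected with RH β-Gal–GFP Toxoplasma at MOI 1:5 and cultured 72 h at 21% O2. A CPRG β-Gal assay read against in-plate standard curves gave parasite number, and growth is stated relative to the screen mean, where all compounds = 100%, averaged across two screens.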

Question: How did the parasite growth turn out when `Cc1c(C(=O)NC2CCCCC2)sc2nc3ccc(N)cc3n12` was run?
Answer: 183 ± 33%

Question: How did the parasite growth turn out when `CCC1=C(C)CN(C(=O)NCCc2ccc(S(=O)(=O)NC(=O)N[C@H]3CC[C@H](C)CC3)cc2)C1=O` [Glimepiride] was run?
Answer: 149 ± 43%

Question: Which parasite growth does the source give for `CC(=O)OCCNC(=O)c1cccnc1` [N-[2-(Acetoxy)ethyl]-3-pyridinecarboxamide] here?
Answer: 117 ± 13%

Question: With `Nc1ncnc2nc(-c3ccc(N4CCOCC4)nc3)cc(-c3cccc(Br)c3)c12` [ABT 702 dihydrochloride] as the compound, how does the parasite growth read?
Answer: 100 ± 9.5%

Question: With `NC(=O)c1ccc(-c2nc(-c3ccccn3)c(-c3ccc4c(c3)OCO4)[nH]2)cc1` as the compound, how does the parasite growth read?
Answer: 36.2 ± 32%

Question: How did the parasite growth turn out when `Cc1c(C(=O)NN2CCCCC2)nn(-c2ccc(Cl)cc2Cl)c1-c1ccc(I)cc1` was run?
Answer: 45.2 ± 3%

Question: `CCOc1ccccc1OC(c1ccccc1)C1CNCCO1` (stereo not drawn) [Reboxetine mesylate] was tested. Which parasite growth did it give?
Answer: 102 ± 5.2%

Question: For `C[C@@H](CN1CC(=O)NC(=O)C1)N1CC(=O)NC(=O)C1` [Dexrazoxane hydrochloride], which parasite growth is on record?
Answer: 102 ± 13%

Question: `C[N+](C)(C)CC[N+]1(C)Cc2c(Cl)c(Cl)c(Cl)c(Cl)c2C1` [Chlorisondamine diiodide] was tested. Which parasite growth did it give?
Answer: 168 ± 14%

Question: For `O=C1CCc2cc(OCCCCc3nnnn3C3CCCCC3)ccc2N1` [Cilostazol], which parasite growth is on record?
Answer: 74.6 ± 3.3%

Question: How did the parasite growth turn out when `Nc1nnc(Sc2ncc([N+](=O)[O-])s2)s1` was run?
Answer: 116 ± 26%

Question: With `O=C(Nc1ccccc1)N[C@@H]1C[C@@H](C(=O)O)Nc2cc(Cl)cc(Cl)c21` as the compound, how does the parasite growth read?
Answer: 104 ± 3.9%

Question: Which parasite growth does the source give for `CC1(C)Oc2ccc(C#N)cc2[C@H](N2CCCC2=O)[C@H]1O` [Cromakalim] here?
Answer: 127 ± 5.1%

Question: Which parasite growth does the source give for `Nc1ccc(-c2nc3ccc(-c4nc5ccc(N)cc5[nH]4)cc3[nH]2)cc1` here?
Answer: 89.6 ± 5.3%

Question: For `CC(C)NCC(O)COc1ccc(COCCOC(C)C)cc1` (racemic) [(±)-Bisoprolol hemifumarate], which parasite growth is on record?
Answer: 77.7 ± 0.94%

Question: Which parasite growth does the source give for `O=C(O)c1cc(=O)c2ccccc2[nH]1` [Kynurenic acid] here?
Answer: 123 ± 18%

Question: With `CCCC1O[C@@H]2C[C@H]3[C@@H]4CCC5=CC(=O)C=C[C@]5(C)[C@H]4[C@@H](O)C[C@]3(C)[C@]2(C(=O)CO)O1` (stereo partly drawn) [Budesonide] as the compound, how does the parasite growth read?
Answer: 138 ± 12%

Question: `COC1(C2=NCCN2)COc2ccccc2O1` (stereo not drawn) was tested. Which parasite growth did it give?
Answer: 136 ± 3.9%

Question: Which parasite growth does the source give for `Cc1ccc2c(=O)c3ccccc3n(CCCN)c2c1C` here?
Answer: < 0%

Question: `COc1ccc2[nH]c(I)c(CCNC(C)=O)c2c1` [2-Iodomelatonin] was tested. Which parasite growth did it give?
Answer: 106 ± 4.9%

Question: Which parasite growth does the source give for `CN1CCN2c3ncccc3Cc3ccccc3C2C1` (stereo not drawn) [Mirtazepine] here?
Answer: 92.3 ± 34%

Question: With `Cc1ccc2c(c1)c1c3n2CCNC3CCC1` (stereo not drawn) [Pirlindole mesylate] as the compound, how does the parasite growth read?
Answer: 152 ± 16%

Question: With `CC(C(=O)O)c1ccc(-c2ccccc2)c(F)c1` (stereo not drawn) [Flurbiprofen] as the compound, how does the parasite growth read?
Answer: 139 ± 26%

Question: For `CC[C@H](CO)Nc1nc(Nc2cccc(-c3ccccn3)c2)c2ncn(C(C)C)c2n1` [(R)-DRF053 dihydrochloride], which parasite growth is on record?
Answer: 32.4 ± 16%

Question: With `CC(C)[C@H](NS(=O)(=O)c1ccc(-c2ccc(Br)cc2)cc1)C(=O)O` as the compound, how does the parasite growth read?
Answer: 130 ± 34%

Question: Which parasite growth does the source give for `CCCCCCCCCCCCCCCC(=O)NCCO` [Palmitoylethanolamide] here?
Answer: 64.8 ± 16%

Question: `N[C@@H](CSC(c1ccccc1)(c1ccccc1)c1ccccc1)C(=O)O` [S-Trityl-L-cysteine] was tested. Which parasite growth did it give?
Answer: 118 ± 8.6%

Question: How did the parasite growth turn out when `C=CC(=O)c1ccc2ccccc2c1` was run?
Answer: 70.4 ± 7.8%

Question: `O=C1CCC(N2C(=O)c3ccccc3C2=O)C(=O)N1` (stereo not drawn) [Thalidomide] was tested. Which parasite growth did it give?
Answer: 151 ± 46%

Question: `c1ccc2oc(C3=NCCN3)cc2c1` [2-BFI hydrochloride] was tested. Which parasite growth did it give?
Answer: 109 ± 12%

Question: Which parasite growth does the source give for `Cc1cc(C)cc(C(=O)N(C)[C@H](Cc2ccc(-c3ccccc3)cc2)C(=O)N[C@@H](Cc2c[nH]c3ccccc23)C(=O)O)c1` here?
Answer: 146 ± 20%

Question: How did the parasite growth turn out when `CC1CCN(CC[C@H]2CCCN2S(=O)(=O)c2cccc(O)c2)CC1` was run?
Answer: 120 ± 15%

Question: How did the parasite growth turn out when `c1ccc2sc(N3CCN(Cc4ccc5c(c4)OCO5)CC3)nc2c1` [2-[1-(4-Piperonyl)piperazinyl]benzothiazole] was run?
Answer: 113 ± 20%

Question: With `CC(=O)N(O)[C@@H]1c2cc(C#N)ccc2OC(C)(C)[C@H]1O` as the compound, how does the parasite growth read?
Answer: 92.8 ± 30%

Question: With `NC(C(=O)O)c1ccc(C(=O)O)c(C(=O)O)c1` (stereo not drawn) as the compound, how does the parasite growth read?
Answer: 141 ± 3%

Question: How did the parasite growth turn out when `COc1c(C)c2c(c(O)c1C/C=C(\C)CCC(=O)O)C(=O)OC2` [Mycophenolic acid] was run?
Answer: < 0%

Question: How did the parasite growth turn out when `COc1cc2nc(N3CCN(C(=O)c4ccco4)CC3)nc(N)c2cc1OC` [Prazosin hydrochloride] was run?
Answer: 73.4 ± 17%

Question: For `CC(C)NCC(O)COc1cccc2[nH]ccc12` (stereo not drawn) [Pindolol], which parasite growth is on record?
Answer: 148 ± 24%
